Screening data from PubChem BioAssay.
D1 PAM = enhances dopamine response at the human D1 receptor. P21728. HEK293 TREx D1 cells, calcium flux, dopamine EC20 potentiation. potentiation, % at 10 µM. hit rate 0.036% among 360,000. AID 504651; in the data active = potentiation above about 30%; also: 0% is about no effect
Target sequence (P21728 whole entry, looked up): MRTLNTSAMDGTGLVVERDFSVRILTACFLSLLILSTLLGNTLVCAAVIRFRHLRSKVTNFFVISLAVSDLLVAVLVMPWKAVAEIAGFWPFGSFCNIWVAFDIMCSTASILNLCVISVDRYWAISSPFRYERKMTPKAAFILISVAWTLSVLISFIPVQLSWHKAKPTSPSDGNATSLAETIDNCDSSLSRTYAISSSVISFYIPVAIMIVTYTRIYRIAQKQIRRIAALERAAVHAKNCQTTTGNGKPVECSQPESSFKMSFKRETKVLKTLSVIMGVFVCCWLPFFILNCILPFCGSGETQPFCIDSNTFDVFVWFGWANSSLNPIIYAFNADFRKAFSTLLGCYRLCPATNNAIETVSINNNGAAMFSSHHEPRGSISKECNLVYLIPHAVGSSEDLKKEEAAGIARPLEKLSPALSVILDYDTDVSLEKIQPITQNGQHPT
D1 ag = activates the human D1 dopamine receptor | activation, % at 2 µM | HEK293 T-REx D1 cells, calcium flux, agonist mode | hit rate 1% among 360,000; also: 0% is about no effect
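Agonism was scored from calcium flux recorded over 180 s (1 read/s) after pintool compound addition, following a 10-cycle baseline. Cells were inducible force-coupled HEK293 TREx D1, plated overnight at 30 C and loaded with no-wash calcium dye.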
D1 antagonist = antagonists of human D1 dopamine receptor | P21728 | activity change, negative = inhibition, % at 10 µM | HEK293 TREx D1 cells, calcium flux, dopamine EC80; active compounds read low | hit rate 3.2% among 360,000; in the data active = activity change below about -30%; also: % is scaled to controls: 0 for no effect and ±100 for the full control effect
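Kinetic fluorescence of a calcium dye serves as the read-out. D1-expressing Hek293 Trex cells, induced overnight at 30 C, are exposed to compound for 180 s before an EC80 dopamine addition, then read 180 s further.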
TRHR PAM = allosterically enhances the human TRH receptor; TRHR cells, fluo-8 calcium fluorescence, EC20 TRH enhancement; AID 493056; enhancement, % at 2 µM; P34981; hit rate 0.66% among 360,000; in the data active = enhancement above about 30%; also: 0% is about no effect
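Enhancer read-out: after compound pinning and an initial kinetic agonist-mode read, an EC20 of TRH (10 nM final) was injected and fluo-8 calcium signal (Ex 480/Em 530) followed at 1 s/cycle for 100 cycles in TRHR-expressing cells.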
TRHR agonist = activates the human TRH receptor; P34981; TRHR cells, calcium flux fluo-8, FDSS agonist mode; activation, % at 2 µM; hit rate 0.18% among 360,000; AID 493084; also: 0% is about no effect
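Fluo-8-loaded TRHR cells; 10 s baseline, compound added, kinetic Ca2+ fluorescence read 1/s, agonist mode.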
* = called active by the depositor; nt = no result given. Rows were chosen to be rich in hits. Some 4.7% of all compounds tested hit in one or more screens of this group. Rule as the data show it, unless noted: active = activation above about 30%; inactive = the rest.

SMILES	D1 PAM	D1 ag	D1 antagonist	TRHR PAM	TRHR agonist
COc1ccc(OC)c(NC(=O)N2CCCC(C(=O)c3ccccc3OC)C2)c1 (centres undefined)	-8	1	-36*	0	-2
CCN(CC)c1ccc(/C=C2\C(=N)N3N=C(CC(=O)N4CCOCC4)SC3=NC2=O)cc1	0	115*	12	-5	34*
COc1ccc(-c2nc(C)c(CCNC(=O)C(=O)Nc3ccccc3OC)s2)cc1	-3	2	14	5	1
COc1ccccc1N1CCN(C(=O)C(=O)c2c[nH]c3ccccc23)CC1	3	7	-30*	-6	1
N#Cc1nc(-c2ccc(OCc3ccccc3)cc2)oc1NCc1ccco1	-4	1	4	1	0
CC(NC(=O)c1cc2sccc2n1C)c1ccc2c(c1)OCCO2 (centres undefined)	3	6	-7	1	1
c1ccc(COc2ccc(CNCc3cccs3)cc2)cc1	42*	129*	-7	6	0
COCCNC(=S)N1CCCN(c2nc3cc(C)ccc3cc2C#N)CC1	-3	4	-21	0	0
CC(=O)N1c2ccccc2CC1C(=O)N1CCN(c2cccc(Cl)c2)CC1 (centres undefined)	-1	2	-1	-1	0
Cc1nn(-c2cccc(C(F)(F)F)c2)c(=O)c2ccccc12	-6	0	6	-2	0
Cc1ccc(C(=O)/C=C/c2cc(Br)cc(Br)c2O)o1	-3	43*	-5	-2	13
O=C(CCNC(=O)c1ccco1)Nc1ccccc1OC(F)F	nt	3	3	-7	1
COc1cccc(CNC(=O)C2Cc3cc(S(=O)(=O)N4CCCCCC4)ccc3N2C(C)=O)c1 (centres undefined)	1	2	5	-3	0
Nc1nc(-c2ccccn2)nc(N)c1Cc1ccc(Cl)cc1Cl	51*	34*	305	4	2
CC(C)CCNC(=O)c1ccc2c(c1)NC(=O)C(CS(=O)(=O)Cc1cccc(Br)c1)N2 (centres undefined)	-10	5	-42*	0	-2
O=C(Nc1nccs1)C1CC=CCC1 (centres undefined)	5	4	-19	-7	1
O=C(CN1C(=O)C2CC=CCC2C1=O)Nc1nc(-c2ccc(F)cc2)cs1 (centres undefined)	0	5	-46*	5	0
COc1ccc(C2CC(c3ccccc3)=NN2C(=O)COC(=O)C2CC2)cc1 (centres undefined)	-1	12	-6	2	1
O=C(CSc1nnc(CNC(=O)c2cccc(F)c2)n1-c1ccccc1)Nc1ccccc1F	-4	0	-8	-4	0
Cc1ccc(Cl)cc1N1CCN(C(=O)c2cc3c(=O)n(C)c4ccccc4c3s2)CC1	0	0	-9	-2	0
N#Cc1ccc(S(=O)(=O)N2CCN(c3ncccn3)CC2)cc1	-5	4	-5	2	0
Cc1ccc(CCNC(=O)C23CN(Cc4ccccc4)CC2C(c2cccc([N+](=O)[O-])c2)=NO3)cc1 (centres undefined)	1	0	-10	34*	0
COc1cccc(NC(=O)CSc2nc(O)c(C/C=C/c3ccccc3)c(=O)[nH]2)c1	0	0	4	4	0
CC(C)CC(=O)Nc1cc(-c2ccccc2F)nn1-c1ccccc1	0	0	-17	17	0
CCN(CC)S(=O)(=O)c1cccc(S(=O)(=O)N2CCCCC2)c1	-6	3	-33*	-8	0
SMILES	D1 PAM	D1 ag	D1 antagonist	TRHR PAM	TRHR agonist
CC(=O)c1ccc(NC(=O)CSc2nnc3c(n2)[nH]c2ccccc23)cc1	-9	3	-37*	-8	0
Cc1ccc(S(=O)(=O)Nc2ccc(NC(=O)c3c(F)c(F)c(F)c(F)c3F)cc2)cc1	-8	47*	-8	-2	4
Cc1nc(=O)c(-c2ccccc2)c(C)n1CCCO	-2	3	-4	6	-1
COCCN(C(=S)Nc1cccc(C)c1C)C(C)c1ccco1 (centres undefined)	-6	2	18	-8	0
CN1CCN(CCCNC(=O)c2ccc(/C=C3\Sc4ccccc4N(Cc4ccccc4F)C3=O)cc2)CC1	-9	19	-30*	0	0
CCN1/C(=C/c2ccc3cc(C)ccc3[n+]2CC)Sc2cc(C)c(C)cc21	-3	6	3	29	13
Cc1ccc(N2CC(NC(=O)C3CCCC3)CC2=O)cc1C (centres undefined)	0	0	nt	-2	0
Cc1ccc(NC(=O)OCCN2CCN(S(=O)(=O)c3ccc(C)cc3)CCC2=O)cc1	-2	-5	5	2	0
Cn1cc([C@@H]2C[C@H]3CN(Cc4cccc(Cl)c4)C(=O)[C@]34CCCN24)c(-c2ccccc2)n1	-4	17	-31*	4	-1
O=C(c1ccc(Cn2cc(Br)cn2)cc1)N1N=C(C(F)F)CC1(O)C(F)F (centres undefined)	-2	48*	71	6	1
COc1ccc(CCNC(=O)C(=O)NCC2OCCN2S(=O)(=O)c2ccc(Cl)cc2)cc1 (centres undefined)	-11	9	-24	2	0
Cc1ccccc1Nc1nnc(-c2ccc(C)c(S(=O)(=O)NCC3CCCO3)c2)c2ccccc12 (centres undefined)	3	2	-26	-6	-1
N#Cc1nc(Nc2cc(F)cc(F)c2)c2ncn(CC(F)F)c2n1	-3	12	-19	12	0
CN1CCN(/N=C/c2ccc(-c3ccc([N+](=O)[O-])cc3Cl)o2)CC1	-9	52*	-8	4	12
Oc1c(C(c2ccc(Cl)cc2Cl)N2CCCC2)sc2nc(-c3ccco3)nn12 (centres undefined)	5	7	nt	0	1
O=C(O)Cn1cccc1C(=O)c1ccccc1	-2	33*	-16	2	13
CCN(CC)C(=O)CC(c1ccc2c(c1)OCO2)c1c(OC)cc(OC)c2ccc(=O)oc12 (centres undefined)	-6	0	-38*	-1	0
CC1C/C(=N/O)C(C)CN1 (centres undefined)	3	2	11	34*	1
